Results with a measured potency or affinity are listed apart.
Molecular target: Muscarinic acetylcholine receptor M5 (Homo sapiens) (UniProt P08912)
Assay: M5 muscarinic receptor antagonist potency, dose response, cell-based, CHO-K1 hM5, Fluo-4 calcium flux, ACh EC80 (AID 743110)
Details: series mostly up to 30 µM; response, % of max ACh: at the top concentration;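 active = Blocks human M5 receptor in a calcium assay, with half-maximal inhibiting concentration under 10 µM; inactive = the rest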

Sequence of Muscarinic acetylcholine receptor M5 (Homo sapiens) (P08912 whole entry, looked up): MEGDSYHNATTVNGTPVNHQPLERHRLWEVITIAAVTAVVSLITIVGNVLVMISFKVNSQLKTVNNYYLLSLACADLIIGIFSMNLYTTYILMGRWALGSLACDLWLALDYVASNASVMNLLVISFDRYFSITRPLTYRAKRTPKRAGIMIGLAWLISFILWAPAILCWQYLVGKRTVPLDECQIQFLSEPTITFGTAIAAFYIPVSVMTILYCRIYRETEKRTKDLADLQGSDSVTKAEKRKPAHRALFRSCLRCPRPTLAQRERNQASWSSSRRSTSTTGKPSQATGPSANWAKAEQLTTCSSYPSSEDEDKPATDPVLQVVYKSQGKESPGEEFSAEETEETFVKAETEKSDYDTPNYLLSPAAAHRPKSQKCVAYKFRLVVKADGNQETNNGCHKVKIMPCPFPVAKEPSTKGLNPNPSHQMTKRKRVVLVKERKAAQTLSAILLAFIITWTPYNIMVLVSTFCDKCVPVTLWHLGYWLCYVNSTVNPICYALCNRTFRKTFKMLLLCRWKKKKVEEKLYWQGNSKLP

response, % of max ACh, inactive:
CC(=O)c1cccc(OCc2cc(C(=O)NC(C)c3ccccn3)no2)c1 (stereo not given) 47.6
CC(c1ccccn1)N(C)C(=O)c1cc(COc2cccc(Br)c2)on1 (stereo not given) 49.8
CC(=O)c1cccc(OCc2ccc(C(=O)N(C)C(C)c3ccccn3)cc2)c1 (stereo not given) 53.7
CC(=O)c1cccc(N(Cc2cc(C(=O)N(C)C(C)c3ccccn3)no2)C(=O)c2ccccc2)c1 (stereo not given) 73
CC(=O)c1cccc(OCc2cccc(C(=O)N(C)C(C)c3ccccn3)c2)c1 (stereo not given) 38.2

— PubChem BioAssay AID743110 (Vanderbilt Specialized Chemistry Center, 2013)
